Results reported in PubChem BioAssay (Tox21).
Values joined by “and” are separate entries in the source; they are usually repeats but may differ in a detail not shown here. Equal values may be shown once. Results filed as inconclusive are left out. A structure can be active in one record and inactive in another. Active and inactive are the calls of the source. Unless noted, calls follow the shape of the dose curve; as a rule, active = well fitted curve in the direction sought with a large enough effect in the repeat runs; inconclusive = weak or mixed curves; inactive = no such curve, though single readings can be large; an effect the other way counts as inactive or inconclusive.

Legend:
[1] = qHTS assay for small molecule agonists of the p53 signaling pathway (AID 651631; calls by dose curve; also: nearly all actives have a fitted effect of over 15% in size)
Outline: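 Agonist mode screen using a stably integrated beta-lactamase gene under p53 response elements in HCT-116 cells. Compound exposure lasts 16 h at 37 °C; fluorescence intensity is measured following 2 h FRET substrate loading.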

[2] = qHTS assay for small molecules that induce genotoxicity in human embryonic kidney cells expressing luciferase-tagged ATAD5 (AID 651632); also: nearly all actives have a fitted effect of over 15% in size
Outline: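 Test compounds were delivered by pin tool onto HEK293T reporter cells (2,000/well) expressing ATAD5 fused to luciferase. After 16 hr at 37C, 5% CO2, Amplite was added for 30 min at room temperature and luminescence was measured.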

[3] = qHTS assay for small molecule agonists of the p53 signaling pathway - cell viability (AID 651633; calls by dose curve; also: nearly all actives have a fitted effect of over 30% in size; also: potency is read from the fitted curve at half-maximal effect)
Outline: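 p53RE-bla cells, seeded at 4,000 per well and rested 5 h at 37 C/5% CO2, received compounds in DMSO for 16 h at 37 C. CellTiter-Glo was then added, and luminescence was read after 30 min at room temperature to gauge cytotoxicity.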

[4] = qHTS assay for small molecules that induce genotoxicity in human embryonic kidney cells expressing luciferase-tagged ATAD5 - cell viability (AID 651634; calls by dose curve; also: nearly all actives have a fitted effect of over 25% in size)
Outline: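 Quantitative high-throughput format. HEK293T cells expressing ATAD5 fused to luciferase were plated at 2,000 cells/well and treated 15.5 hr with compound versus DMSO. Viability was determined by fluorescent live-cell protease substrate, 30 min at 37C.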

[5] = qHTS assay for small molecule disruptors of the mitochondrial membrane potential - cell viability (AID 720634; calls by dose curve; also: nearly all actives have a fitted effect of over 20% in size; also: potency is read from the fitted curve at half-maximal effect)
Outline: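 Same-well counter-screen: following the MMP dye addition, CellTiter-Glo was added to 1 hr compound-treated HepG2 cells and luminescence read after 30 min at room temperature.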

[6] = qHTS assay for small molecule disruptors of the mitochondrial membrane potential (AID 720635); also: potency is read from the fitted curve at half-maximal effect
Outline: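 HepG2 cells (2,000/well) attached overnight at 37C, then took compound for 1 hr at 37C, 5% CO2. Mito-MPS dye was added for 30 min; fluorescence was read at 490/535 nm (monomers) and 540/590 nm (aggregates).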

[7] = qHTS assay to test for compound auto fluorescence at 590 nm (red) in HepG2 cells (AID 720674)
Outline: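 Intrinsic compound fluorescence in the red window (Ex/Em 540/590 nm) is measured in attached HepG2 cells exposed for 1 hr, DMSO vehicle as baseline, benchmarked to Rose Bengal sodium.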

[8] = qHTS assay to test for compound auto fluorescence at 535 nm (green) in HepG2 cells (AID 720675)
[9] = qHTS assay to test for compound auto fluorescence at 460 nm (blue) in HEK293 cells (AID 720678)
Outline: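 HEK293 cells (2,000/well, medium with 10% dialyzed FBS) attached 4-5 hr, then exposed to compound overnight at 37C, 5% CO2. Blue fluorescence read at 405/460 nm, with triamterene as reference fluorophore.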

[10] = qHTS assay to test for compound auto fluorescence at 590 nm (red) in HEK293 cells (AID 720679)
Outline: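 HEK293 cells (2,000/well, 10% dialyzed FBS) attached 4-5 hr, then dosed with compound or DMSO and incubated overnight at 37C, 5% CO2. Red fluorescence read at 540/590 nm, Rose Bengal sodium as reference fluorophore.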

Measured: Potency

Cl[C@H]1OCCO[C@@H]1Cl
inactive: all assays above

Nc1ccc([As](=O)(O)O)cc1
inactive: all assays above

CCNc1nc(Cl)nc(NC(C)C)n1
not listed: [5] | [6]
inactive: all other assays above

CNC(=O)Oc1cccc2ccccc12
active: [6] 13.3 µM
inactive: all other assays above

C/C=C/c1ccc2c(c1)OCO2
active: [6] 62.3 µM
not listed: [2]
inactive: all other assays above

N#Cc1ccccn1
inactive: all assays above

CCOP(=S)(OCC)Oc1ccc([N+](=O)[O-])cc1
55.1 µM (active) and inactive: [6]
inactive: all other assays above

O=C(O)C(Br)Br
inactive: all assays above

CC(C)CCCCCCOC(=O)c1ccccc1C(=O)OCCCCCCC(C)C
inactive: all assays above

Cc1ccc(N)cc1
inactive: all assays above

Cc1cccc(N)c1C
not listed: [6]
inactive: all other assays above

Cl/C=C/Cl
inactive: all assays above

Nc1cccc(Cl)c1
inactive: all assays above

Cc1cc(O)ccc1Cl
active: [6] 10.6 µM and 49.4 µM and 27.3 µM
inactive: all other assays above

COS(=O)(=O)OC
inactive: all assays above

CNC(=O)O/N=C(\SC)C(=O)N(C)C
inactive: all assays above

COC(C)(C)CCCC(C)C/C=C/C(C)=C/C(=O)OC(C)C (centres undefined)
inactive and 21.3 µM (active): [6]
inactive: all other assays above

CN(C)C(=O)Nc1cccc(C(F)(F)F)c1
inactive: all assays above

CCCOC(=O)c1ccccc1C(=O)OCCC
not listed: [6]
inactive: all other assays above

c1ccc2c(c1)CCCC2
not listed: [6]
inactive: all other assays above

O=C/C=C/c1ccccc1
inactive: all assays above

Nc1nc(N)nc(NC2CC2)n1
inactive: all assays above

N#Cc1cccc(C#N)c1
inactive: all assays above

CCOC(=O)CC(SP(=O)(OC)OC)C(=O)OCC (centres undefined)
inactive: all assays above

CCSC(=O)N1CCCCCC1
inactive: all assays above

COc1nc(NC(C)C)nc(NC(C)C)n1
inactive: all assays above

O=C(O)COc1ccccc1
inactive: all assays above

Nc1ncc([N+](=O)[O-])s1
not listed: [6]
inactive: all other assays above

N#CN=C(N)N
inactive: all assays above

CCOP(=S)(OCC)Oc1cc(C)nc(C(C)C)n1
inactive and 61.1 µM (active): [3]
inactive and 48.6 µM (active): [5]
inactive and 30.6 µM (active): [6]
inactive: all other assays above

CC(=O)/C=C/c1ccccc1
not listed: [1]
inactive: all other assays above

Cc1cccc(C)c1N
not listed: [1]
inactive: all other assays above

Cc1ccc(O)c(C)c1
not listed: [1]
inactive: all other assays above

COP(=S)(OC)Oc1ccc(SC)c(C)c1
inactive and 24.3 µM (active): [5]
active: [6] 53.9 µM and 27.3 µM
not listed: [1]
inactive: all other assays above

O=C(O)CCCc1ccc(N(CCCl)CCCl)cc1
not listed: [1]
inactive: all other assays above

CCOc1ccc(N)cc1
not listed: [1]
inactive: all other assays above

O=[N+]([O-])c1ccc(Cl)c(Cl)c1
not listed: [1]
inactive: all other assays above

C=CC#N
not listed: [1]
inactive: all other assays above

CNCC(O)c1ccc(O)cc1 (centres undefined)
not listed: [1]
inactive: all other assays above

O=C(O)Cc1ccccc1
not listed: [1]
inactive: all other assays above

COC(=O)Nc1cccc(OC(=O)Nc2cccc(C)c2)c1
active: [5] 7.7 µM | [6] 2.73 µM and 3.86 µM
not listed: [1]
inactive: all other assays above

ClC(Cl)c1ccccc1
not listed: [1]
inactive: all other assays above

CNC(=O)O/N=C/C(C)(C)S(C)=O (centres undefined)
not listed: [1]
inactive: all other assays above

CN(C)C(=O)C(c1ccccc1)c1ccccc1
not listed: [1]
inactive: all other assays above

Oc1ccc(Cl)cc1
not listed: [2] | [5] | [6]
inactive: all other assays above

CC(C)(C)C(=O)CCl
not listed: [1]
inactive: all other assays above

O=C(O)C1C(C(=O)O)C2(Cl)C(Cl)=C(Cl)C1(Cl)C2(Cl)Cl (centres undefined)
not listed: [1]
inactive: all other assays above

CC(C)c1cccc(C(C)C)c1O
active: [6] 54.3 µM and 61.1 µM
not listed: [1]
inactive: all other assays above

CNc1cnn(-c2cccc(C(F)(F)F)c2)c(=O)c1Cl
not listed: [2]
inactive: all other assays above

C=CCN=C=S
not listed: [1]
inactive: all other assays above

CSc1nnc(C(C)(C)C)c(=O)n1N
not listed: [1]
inactive: all other assays above

CC(=O)C1CCOC1=O (centres undefined)
not listed: [1]
inactive: all other assays above

Cc1cccc(C)c1NC(=O)CN1CCCC1=O
not listed: [1]
inactive: all other assays above

CN(C)NC(=O)CCC(=O)O
not listed: [2] | [4]
inactive: all other assays above

CCCCC(CC)C(=O)Cl (centres undefined)
not listed: [1]
inactive: all other assays above

FC(F)(F)c1ccc(Cl)cc1
not listed: [1]
inactive: all other assays above

OCC(O)CCl (centres undefined)
not listed: [1]
inactive: all other assays above

CN(C)C(=O)Cl
not listed: [1]
inactive: all other assays above

O=[N+]([O-])c1ccc(Cl)cc1
not listed: [1]
inactive: all other assays above

O=[N+]([O-])c1cc([As](=O)(O)O)ccc1O
not listed: [1]
inactive: all other assays above

Cc1cc(Cl)ccc1OC(C)C(=O)O (centres undefined)
not listed: [1]
inactive: all other assays above
